Assay results: PubChem BioAssay AID504708 (Sanford-Burnham Center for Chemical Genomics, 2011)
The list shows a part of the results. Unmarked numbers belong to inactive results. Calls of active or inactive are those of the source.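 Rule for the calls: active = inhibition at or below a set negative limit, negative inhibition meaning the enzyme was activated; inactive = the rest.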

Biological target: Hexokinase HKDC1 (Homo sapiens) (UniProt Q2TB90)
Assay: HKDC1 hexokinase activators, confirmation, biochemical, single concentration (AID 504708)
Settings: recombinant HKDC1, G6PDH/diaphorase resazurin fluorescence; at 20 µM; hits give low values

Sequence of Hexokinase HKDC1 (Homo sapiens) (Q2TB90 whole entry, looked up): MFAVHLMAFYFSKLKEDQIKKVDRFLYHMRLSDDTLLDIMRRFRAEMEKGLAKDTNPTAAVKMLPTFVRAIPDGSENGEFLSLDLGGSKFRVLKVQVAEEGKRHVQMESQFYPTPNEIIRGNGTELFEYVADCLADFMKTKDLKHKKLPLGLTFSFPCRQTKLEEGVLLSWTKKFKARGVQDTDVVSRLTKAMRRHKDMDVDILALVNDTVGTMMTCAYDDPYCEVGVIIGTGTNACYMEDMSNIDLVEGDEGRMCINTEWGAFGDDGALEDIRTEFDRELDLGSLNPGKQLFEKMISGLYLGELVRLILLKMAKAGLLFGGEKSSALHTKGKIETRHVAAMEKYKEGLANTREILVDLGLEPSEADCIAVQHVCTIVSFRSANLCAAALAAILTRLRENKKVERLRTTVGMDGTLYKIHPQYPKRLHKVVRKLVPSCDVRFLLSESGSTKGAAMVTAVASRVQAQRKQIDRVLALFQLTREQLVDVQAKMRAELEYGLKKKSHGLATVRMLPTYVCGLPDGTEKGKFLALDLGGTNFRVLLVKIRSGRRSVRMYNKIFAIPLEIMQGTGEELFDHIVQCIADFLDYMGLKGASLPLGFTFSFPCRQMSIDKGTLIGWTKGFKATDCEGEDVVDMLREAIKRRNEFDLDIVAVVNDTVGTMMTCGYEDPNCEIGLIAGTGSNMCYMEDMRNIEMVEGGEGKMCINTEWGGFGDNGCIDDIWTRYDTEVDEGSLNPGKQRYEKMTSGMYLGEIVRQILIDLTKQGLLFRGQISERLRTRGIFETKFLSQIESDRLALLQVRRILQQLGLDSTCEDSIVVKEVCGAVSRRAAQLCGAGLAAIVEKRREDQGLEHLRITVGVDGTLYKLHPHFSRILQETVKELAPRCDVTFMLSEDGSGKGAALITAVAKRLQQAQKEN

Structure (SMILES) | inhibition
CC(=O)OC1C2(CC3N4C(=O)C5(CO)SSC4(CC31O)C(=O)N5C)OC(C)C(C)(C)C2=O (configuration not stated) | -77% (active)
O=C1NC(=O)N(c2ccc(F)cc2)C(=O)/C1=C/c1ccc2c(c1)CCCN2Cc1ccccc1 | 1.36%
